Assay outcomes deposited in PubChem by The Scripps Research Institute Molecular Screening Center.
This is a sample that favours compounds with a hit; in the whole collection about 4.6% have one here.
Wee1 degr inh – inhibitors of human Wee1 degradation. P30291. HeLa Luc-Wee1K328M stability, luciferase luminescence; 100% = proteasome inhibitor MG132 effect. reporter increase, % at 5 µM. 1.2% of 220,000 active. AID 1321;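 active means activation above the mean of all tested compounds plus 3 SD, set per screening run, cut at about 8.8% in these data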;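 further: cells exposed to compound for 20 h before luminescence read; 0% = DMSO alone and 100% = MG132 at 30 µM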
Target sequence (P30291 whole entry K328M): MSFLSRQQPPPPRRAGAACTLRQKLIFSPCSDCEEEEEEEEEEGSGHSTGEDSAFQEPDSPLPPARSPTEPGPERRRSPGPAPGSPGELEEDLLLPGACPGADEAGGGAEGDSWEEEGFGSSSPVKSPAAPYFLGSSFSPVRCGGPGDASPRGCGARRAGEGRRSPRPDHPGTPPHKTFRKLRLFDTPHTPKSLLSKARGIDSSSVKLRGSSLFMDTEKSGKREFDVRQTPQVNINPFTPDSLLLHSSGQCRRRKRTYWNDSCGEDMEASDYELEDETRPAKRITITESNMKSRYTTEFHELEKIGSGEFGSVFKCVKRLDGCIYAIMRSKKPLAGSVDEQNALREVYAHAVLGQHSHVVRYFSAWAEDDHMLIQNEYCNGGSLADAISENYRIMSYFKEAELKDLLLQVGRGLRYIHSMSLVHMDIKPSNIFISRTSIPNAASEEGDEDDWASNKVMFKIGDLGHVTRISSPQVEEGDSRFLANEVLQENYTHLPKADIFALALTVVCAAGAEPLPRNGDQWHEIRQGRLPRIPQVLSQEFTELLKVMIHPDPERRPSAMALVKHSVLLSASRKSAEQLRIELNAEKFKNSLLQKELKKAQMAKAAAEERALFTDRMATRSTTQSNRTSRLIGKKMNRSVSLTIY
ssDAF-12 act – activates DAF-12 receptor from parasite S. stercoralis | AID 652126 | HEK293 ssDAF-12/GRIP1 lit1-tk-luc reporter, luminescence; % of 3 µM dafachronic acid response | 1% of 370,000 active | activation, % at 6.8 µM;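 active means activation above the mean over all tested compounds plus 3 SD, cut at about 0.9% in these data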;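 further: 0% = DMSO-only wells and 100% = 3 µM delta7-dafachronic acid wells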
DAX1 inh-1 – inhibitors of human orphan nuclear receptor DAX1 (NR0B1); P51843; HEK293 Gal4-DAX1 luciferase reporter, luminescence; inhibition, % at 6.75 µM; 0.99% of 340,000 active; AID 504766;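 active means inhibition above the mean over all tested compounds plus 3 SD, cut at about 4.2% in these data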;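 further: 0% = DAX1-transfected cells with DMSO and 100% = empty-vector control cells with DMSO; inhibition shows as a rise in luminescence from relieved DAX1 repression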
hcDAF-12 act – activates DAF-12 receptor from parasite H. contortus. HEK293 hcDAF-12 lit1-tk-luc reporter, luminescence; 0% DMSO, 100% Δ7-dafachronic acid. activation, % at 6.8 µM. 1.4% of 370,000 active. AID 652067;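 active means activation above the mean of all tested compounds plus 3 SD, cut at about 5.5% in these data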;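 further: 100% = response to 3 µM Δ7-dafachronic acid high control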
DAX1 inh-2 – blocks DAX1 repression of SF-1 activated StAR promoter. AID 652010. HEK293T StAR-luciferase reporter, SF-1/DAX-1 repression relief. inhibition, % at 6.8 µM. 1.1% of 370,000 active;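 active means inhibition above the mean over all tested compounds plus 3 SD, cut at about 3.6% in these data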;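 further: 0% = DAX-1 cells with DMSO and 100% = cells lacking DAX-1 with DMSO; higher inhibition means more luminescence from relief of DAX-1 repression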
hgDAF-12 ag – activates the H. glycines DAF-12 receptor ligand-binding domain. activation, % at 6.8 µM. 1.8% of 370,000 active. HEK293 GAL4-hgDAF12 UAS-luciferase reporter, agonist luminescence; normalized to butyrate control;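 active means activation above a cutoff set at the mean of all screened compounds plus 3 SD, cut at about 10% in these data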;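 further: 0% = DMSO wells and 100% = sodium butyrate wells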
An asterisk follows results filed as active.

For Cc1cc(N2Cc3ccccc3C2)ccc1C=O the results were ssDAF-12 act 0, DAX1 inh-1 0, hcDAF-12 act 5, DAX1 inh-2 2 and hgDAF-12 ag 13*.
Screening CC(=O)NC(c1ccc(F)c(F)c1)c1nc(-c2ccc(C)c(C)c2)cs1 (centres undefined) returned ssDAF-12 act -2, hcDAF-12 act 0, DAX1 inh-2 -1 and hgDAF-12 ag -1.
Brc1cc2c(cc1/C=N/Nc1nc(N3CCCCC3)nc(N3CCCCC3)n1)OCO2 was read as Wee1 degr inh 14*.
`Cn1c(/C=C/c2ccccc2[N+](=O)[O-])nc2ccccc2c1=O` gave ssDAF-12 act -1, DAX1 inh-1 4.5*, hcDAF-12 act 0, DAX1 inh-2 -1 and hgDAF-12 ag 3.
Screening CN(C)/N=C/C=C1\CCC/C(=C\c2ccc(F)c(F)c2)C1=O returned Wee1 degr inh 10*, ssDAF-12 act -2, hcDAF-12 act -1, DAX1 inh-2 0 and hgDAF-12 ag -4.
O=C(CSc1ncccn1)Nc1cccc2ccccc12 was read as ssDAF-12 act -1, DAX1 inh-1 0, hcDAF-12 act 6.2*, DAX1 inh-2 0 and hgDAF-12 ag 3.
`Cc1ccc(S(=O)(=O)N2CCN(C(=O)COC(=O)COc3ccc(Cl)cc3C)CC2)c(C)c1` gave ssDAF-12 act -1, DAX1 inh-1 0, hcDAF-12 act -1, DAX1 inh-2 2 and hgDAF-12 ag 4.
Screening CC(=O)c1cccc(Nc2nc(-c3cccnc3)cs2)c1 returned ssDAF-12 act 0, DAX1 inh-1 1, hcDAF-12 act 0, DAX1 inh-2 1 and hgDAF-12 ag 8.
For O=C(NCCc1ccccc1)c1cnc2n(c1=O)CCS2 the results were Wee1 degr inh 2, ssDAF-12 act 1.3*, DAX1 inh-1 2, hcDAF-12 act 2, DAX1 inh-2 2 and hgDAF-12 ag 8.
COc1ccc(CCNC(=O)C/C(C)=N/NC(=O)c2ccc(N)cc2)cc1OC was read as Wee1 degr inh 0, ssDAF-12 act 0.9*, DAX1 inh-1 1, hcDAF-12 act 4, DAX1 inh-2 1 and hgDAF-12 ag 6.
For O=C1c2ccccc2C(=O)N1c1ccc(S(=O)(=O)N2CCN(c3ccccc3)CC2)cc1 the results were Wee1 degr inh 9.4*, ssDAF-12 act -1, DAX1 inh-1 1, hcDAF-12 act 2, DAX1 inh-2 0 and hgDAF-12 ag -1.
Screening CC1CCc2nc(NC(=O)CN3CCN(c4ccc(F)cc4)CC3)sc2C1 (centres undefined) returned Wee1 degr inh 4, ssDAF-12 act -2, DAX1 inh-1 6.6*, hcDAF-12 act -1, DAX1 inh-2 -1 and hgDAF-12 ag 2.
Screening Cc1csc(N=Nc2ccc(N(C)C)cc2)[n+]1[O-] returned ssDAF-12 act -1, DAX1 inh-1 -3, hcDAF-12 act 0, DAX1 inh-2 1 and hgDAF-12 ag -4.
O=C(/C=C/Nc1ccc(S(=O)(=O)Nc2ncccn2)cc1)c1cccs1 was read as Wee1 degr inh 2, ssDAF-12 act -1, DAX1 inh-1 5.7*, hcDAF-12 act 4, DAX1 inh-2 1 and hgDAF-12 ag 8.
COc1ccc(C2C(C(C)=O)=C(O)C(=O)N2c2ccc(C)cc2)cc1 (centres undefined) was read as ssDAF-12 act 0, DAX1 inh-1 4.5*, hcDAF-12 act 0, DAX1 inh-2 1 and hgDAF-12 ag 4.
Screening CCCNC(=O)Cn1c(=O)oc2cc(S(=O)(=O)N3CC(C)CC(C)C3)ccc21 (centres undefined) returned ssDAF-12 act -1, DAX1 inh-1 0, hcDAF-12 act -1, DAX1 inh-2 0 and hgDAF-12 ag -2.
Screening O=C(NCC1COc2ccccc2O1)c1cccc(S(=O)(=O)N2CCN(c3ccccc3)CC2)c1 (centres undefined) returned ssDAF-12 act -2, DAX1 inh-1 -3, hcDAF-12 act -4, DAX1 inh-2 -6 and hgDAF-12 ag -5.
